# In publication PMC8384837, “Expanding the binding specificity for RNA recognition by a PUF domain”:
# Positions count from the first letter of the chain named.
# Assays:
# Assay in all cases: yeast three-hybrid, YBZ-1, SC-Leu-His + 0.5 mM 3-AT, 4 days
# Conditions in all cases: tags: N-Gal4 AD-HA kept; label: inside an RPR1-promoter hybrid RNA with tandem MS2 sites; ssRNA
# PUM1 PUF domain R4-TPQ = PUM1 PUF domain R4-TPQ (Homo sapiens, UniProt Q14671 828-1176, N971T;H972P)
# Method in brief: (§1)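 Pumilio-1 PUF domain libraries, randomized at the three base-contacting residues of each repeat, were co-expressed with matching RNA elements from a centromeric plasmid in strain YBZ-1, which carries a LexA–MS2 coat fusion and a HIS3 reporter. Transformants grew for four days on SC-Leu (input) or on SC-Leu-His + 0.5 mM 3-AT (selection), and the repeat regions were PCR-amplified and Illumina-sequenced. The interaction score is the log change in variant frequency from input to selection. That logarithm is base 2, with a pseudocount of 1 where a variant was absent.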
# PUM1 PUF domain R3-RPR = PUM1 PUF domain R3-RPR (Homo sapiens, UniProt Q14671 828-1176, C935R;R936P;Q939R)
# Method in brief: as §1
# PUM1 PUF domain R4-EHD = PUM1 PUF domain R4-EHD (Homo sapiens, UniProt Q14671 828-1176, N971E;Q975D)
# Method in brief: as §1
# PUM1 PUF domain R4-SMS = PUM1 PUF domain R4-SMS (Homo sapiens, UniProt Q14671 828-1176, N971S;H972M;Q975S)
# Method in brief: as §1
# PUM1 PUF domain R6-HWR = target: T1, PUM1 PUF domain R6-HWR (Homo sapiens, UniProt Q14671 828-1176, N1043H;Y1044W;Q1047R)
# T1 sequence: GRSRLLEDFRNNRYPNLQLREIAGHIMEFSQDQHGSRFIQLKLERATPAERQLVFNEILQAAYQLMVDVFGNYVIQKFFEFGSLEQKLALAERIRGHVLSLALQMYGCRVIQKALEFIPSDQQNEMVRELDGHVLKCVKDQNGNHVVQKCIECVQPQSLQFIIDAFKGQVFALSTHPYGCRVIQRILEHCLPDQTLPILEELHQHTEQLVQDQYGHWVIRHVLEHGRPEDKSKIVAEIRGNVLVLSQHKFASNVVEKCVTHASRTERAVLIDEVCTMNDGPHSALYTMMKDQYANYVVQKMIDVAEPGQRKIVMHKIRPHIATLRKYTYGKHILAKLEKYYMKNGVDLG
# Method in brief: as §1
# PUM1 PUF domain R8-KWK = PUM1 PUF domain R8-KWK (Homo sapiens, UniProt Q14671 828-1176, N1122K;Y1123W;Q1126K)
# Method in brief: as §1
# PUM1 PUF domain R4-HNV = PUM1 PUF domain R4-HNV (Homo sapiens, UniProt Q14671 828-1176, N971H;H972N;Q975V)
# Chain of PUM1 PUF domain R4-HNV (Q14671 828-1176 N971H/H972N/Q975V): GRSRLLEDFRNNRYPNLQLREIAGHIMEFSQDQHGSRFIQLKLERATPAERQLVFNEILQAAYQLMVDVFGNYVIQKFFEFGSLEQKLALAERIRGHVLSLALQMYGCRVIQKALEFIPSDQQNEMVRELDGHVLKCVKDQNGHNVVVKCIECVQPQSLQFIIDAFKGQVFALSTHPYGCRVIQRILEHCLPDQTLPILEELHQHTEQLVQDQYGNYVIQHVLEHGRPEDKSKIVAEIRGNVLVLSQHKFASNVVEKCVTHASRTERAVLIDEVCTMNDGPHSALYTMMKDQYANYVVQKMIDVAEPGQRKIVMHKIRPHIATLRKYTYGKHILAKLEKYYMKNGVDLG
# Method in brief: as §1
# PUM1 PUF domain R7-KFN = PUM1 PUF domain R7-KFN (Homo sapiens, UniProt Q14671 828-1176, S1079K;N1080F;E1083N)
# Method in brief: as §1
# PUM1 PUF domain R7-QCR = PUM1 PUF domain R7-QCR (Homo sapiens, UniProt Q14671 828-1176, S1079Q;N1080C;E1083R)
# Method in brief: as §1
# PUM1 PUF domain R6-FWI = target: T2, PUM1 PUF domain R6-FWI (Homo sapiens, UniProt Q14671 828-1176, N1043F;Y1044W;Q1047I)
# T2 sequence: T1 sequence with H216F, R220I
# Method in brief: as §1
sequence,measurement,setting,value
GGCUAGAACUAGUGGAUCCCCCGGCGCCCGGCGGCUCGAGCCCGGGUAAGUGUAGAUAGUCUGCAUGCCGCCGGGCGCCAUGCCUGCAGGUCGACUCUAGAAAACAUG,binding signal,PUM1 PUF domain R4-TPQ,1.66 log2 enrichment (interaction score)
GGCUAGAACUAGUGGAUCCCCCGGCGCCCGGCGGCUCGAGCCCGGGUAAGUGUAAUUAGUCUGCAUGCCGCCGGGCGCCAUGCCUGCAGGUCGACUCUAGAAAACAUG,binding signal,PUM1 PUF domain R3-RPR,5.3 log2 enrichment (interaction score)
GGCUAGAACUAGUGGAUCCCCCGGCGCCCGGCGGCUCGAGCCCGGGUAAGUGUAAAUAGUCUGCAUGCCGCCGGGCGCCAUGCCUGCAGGUCGACUCUAGAAAACAUG,binding signal,PUM1 PUF domain R4-EHD,3.48 log2 enrichment (interaction score)
same,binding signal,PUM1 PUF domain R4-SMS,2.84 log2 enrichment (interaction score)
same,binding signal,PUM1 PUF domain R3-RPR,1.87 log2 enrichment (interaction score)
same,binding signal,PUM1 PUF domain R6-HWR,7.48 log2 enrichment (interaction score)
same,binding signal,PUM1 PUF domain R8-KWK,5.56 log2 enrichment (interaction score)
GGCUAGAACUAGUGGAUCCCCCGGCGCCCGGCGGCUCGAGCCCGGGUAAGUGUACAUAGUCUGCAUGCCGCCGGGCGCCAUGCCUGCAGGUCGACUCUAGAAAACAUG,binding signal,PUM1 PUF domain R4-HNV,2.63 log2 enrichment (interaction score)
same,binding signal,PUM1 PUF domain R4-TPQ,3.39 log2 enrichment (interaction score)
GGCUAGAACUAGUGGAUCCCCCGGCGCCCGGCGGCUCGAGCCCGGGUAAGUCUAAAUAGUCUGCAUGCCGCCGGGCGCCAUGCCUGCAGGUCGACUCUAGAAAACAUG,binding signal,PUM1 PUF domain R7-KFN,3.14 log2 enrichment (interaction score)
same,binding signal,PUM1 PUF domain R7-QCR,3.59 log2 enrichment (interaction score)
GGCUAGAACUAGUGGAUCCCCCGGCGCCCGGCGGCUCGAGCCCGGGUAAGCGUAAAUAGUCUGCAUGCCGCCGGGCGCCAUGCCUGCAGGUCGACUCUAGAAAACAUG,binding signal,PUM1 PUF domain R8-KWK,6.96 log2 enrichment (interaction score)
GGCUAGAACUAGUGGAUCCCCCGGCGCCCGGCGGCUCGAGCCCGGGUAAGUGUAUAUAGUCUGCAUGCCGCCGGGCGCCAUGCCUGCAGGUCGACUCUAGAAAACAUG,binding signal,PUM1 PUF domain R4-EHD,6.81 log2 enrichment (interaction score)
same,binding signal,PUM1 PUF domain R4-SMS,1.55 log2 enrichment (interaction score)
same,binding signal,PUM1 PUF domain R4-TPQ,4.97 log2 enrichment (interaction score)
GGCUAGAACUAGUGGAUCCCCCGGCGCCCGGCGGCUCGAGCCCGGGUAAGUGAAAAUAGUCUGCAUGCCGCCGGGCGCCAUGCCUGCAGGUCGACUCUAGAAAACAUG,binding signal,PUM1 PUF domain R6-HWR,1.35 log2 enrichment (interaction score)
same,binding signal,PUM1 PUF domain R6-FWI,3.65 log2 enrichment (interaction score)
